# From PubChem BioAssay AID489043 (National Center for Advancing Translational Sciences (NCATS), 2010)
# Inconclusive results are not listed. A call without a number means that no potency is given here. Active and inactive are the calls of the source. The call rests on the fitted dose curve; in most records, active means well fitted activation curve with a large enough effect; inconclusive means small, poorly fitted or top-dose-only effect; inactive means flat fitted curve, though single readings scatter.
# Molecular target: Relaxin receptor 2 (Homo sapiens) (UniProt Q8WXD0)
# Test: qHTS Assay for Agonists of the Relaxin Receptor RXFP1: RXFP2 Hit Validation; further: nearly all actives have a fitted effect of over 65% in size
# Settings: HEK293 RXFP2 cAMP TR-FRET, 30 min; series mostly up to 44.7 µM
# From the text: NIH Chemical Genomics Center [NCGC] NIH Molecular Libraries Probe Production Centers Network [MLPCN] MLPCN Grant: R03 MH085705-01A1 Assay Submitter (PI): Alexander Agoulnik NCGC Assay Overview: The relaxin hormone is involved in the variety of biological functions in normal tissues and diseases. The role of relaxin is well-established in female reproduction and parturition, mammary gland and endometrial development, maintenance of myometrial quiescence during pregnancy. Relaxin signaling through its G protein-coupled receptor (GPCR) RXFP1 results in ECM remodeling through regulation of collagen deposition, cell invasiveness, proliferation and overall tissue homeostasis. […] Recombinant human relaxin (rhRlx) is currently being tested in clinical trials as a protective agent in congestive heart failure, in treating severe preeclampsia, and as an anti-fibrotic agent in systemic sclerosis. Upon relaxin binding RXFP1 activation leads to the activation of adenylate cyclase (AC) via Gs. cAMP will activate PKA, which phosphorylates many signaling proteins. Thus, detection of cAMP increase is an easy and reliable indication of relaxin receptor activation. To screen for agonists of the relaxin receptor, a HEK293T cell line stably transfected with RXFP1 was used. RXFP1 activation was assayed by changes in cAMP levels as detected with a time-resolved fluorescence energy transfer (TR-FRET) cAMP detection kit. This assay measures activation of a cell expressing RXFP2, another GPCR targeted by relaxin, to determine the selectivity of compounds for RXFP1.
# NCGC Assay Protocol Summary: This is a cell-based assay for cAMP second messenger response to screen for agonists of the RXFP2 receptor. The assay was conducted in the presence of a PDE4 inhibitor (Ro 20174). The cells were lysed and the cAMP levels were measured with a TR-FRET cAMP kit. Presence of cAMP in the cell lysate disrupts binding between the cryptate-labeled anti-cAMP and d2-labeled cAMP pair, leading to a decrease in the TR-FRET signal. Data were normalized to the controls for basal activity (buffer only) and 100% activity (29 nM porcine relaxin). The EC50 values were determined from concentration-response data modeled with the standard Hill equation 1536-well assay protocol for the HEK293 RXFP2 cAMP assay: (1) Add 3 ul HEK293 RXFP2 cell culture. 2000 cells/well in DMEM/F12, 10% FBS, 1x Pen/Strep (dispensed offline with MultiDrop Combi). (2) Incubate 16-24 hr at 37C, 5% CO2. (3) Add 1 ul 400uM Ro20174 in DPBS, 0.05% BSA, 0.005% Tween 20. (3) Add 23 nl compounds in DMSO solution. Final concentration was 0.5 - 58 uM. (4) Incubate 30 min at 37C, 5% CO2. (5) Add 1 ul cAMP-d2 in lysis buffer (HTRF cAMP HiRange kit, CisBio). (6) Add 1 ul anti-cAMP antibody-cryptate in lysis buffer (HTRF cAMP HiRange kit, CisBio). […]
# Potency means the concentration at half of the fitted maximal effect.
# Sequence of Relaxin receptor 2 (Homo sapiens) (Q8WXD0 whole entry, looked up): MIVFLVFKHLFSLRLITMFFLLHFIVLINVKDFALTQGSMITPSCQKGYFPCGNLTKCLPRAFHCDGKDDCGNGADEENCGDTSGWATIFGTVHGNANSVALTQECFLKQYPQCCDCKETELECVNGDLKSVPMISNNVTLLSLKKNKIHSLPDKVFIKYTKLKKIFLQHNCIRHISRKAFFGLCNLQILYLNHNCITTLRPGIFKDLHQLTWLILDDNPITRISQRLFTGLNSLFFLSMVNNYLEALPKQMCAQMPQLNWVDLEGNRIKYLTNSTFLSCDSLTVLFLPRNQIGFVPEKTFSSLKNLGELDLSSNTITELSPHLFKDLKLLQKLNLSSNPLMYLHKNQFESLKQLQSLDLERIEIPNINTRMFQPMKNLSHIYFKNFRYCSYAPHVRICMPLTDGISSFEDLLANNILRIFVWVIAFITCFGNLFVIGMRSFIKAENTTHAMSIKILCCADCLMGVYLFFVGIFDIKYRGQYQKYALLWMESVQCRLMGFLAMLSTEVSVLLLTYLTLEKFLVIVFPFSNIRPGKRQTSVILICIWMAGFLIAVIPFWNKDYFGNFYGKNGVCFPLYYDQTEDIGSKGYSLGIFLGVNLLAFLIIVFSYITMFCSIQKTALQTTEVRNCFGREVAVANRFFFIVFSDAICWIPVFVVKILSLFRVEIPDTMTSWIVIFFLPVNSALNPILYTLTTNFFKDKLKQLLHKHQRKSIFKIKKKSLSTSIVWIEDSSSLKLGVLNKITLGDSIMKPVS
row,Compound,Potency
1,O=C(O)c1sc2cc(Cl)ccc2c1Cl,inactive
2,CCNC(=O)[C@H]1O[C@@H](n2cnc3c(N)ncnc32)[C@H](O)[C@@H]1O,0.974 µM (active)
3,Nc1ncc2[nH]cnc2n1,17.4 µM (active)
4,CCC(Oc1cc(Cl)ccc1Cl)C(=O)N1CCC2(CC1)OCCO2 (centres undefined),inactive
